Data: ChEMBL document CHEMBL1201862, “PubChem BioAssay data set” (2004)
The whole screen tested about 400,000 compounds, of which about 2,100 (0.53%) were called active. About 14% were inconclusive and are not listed. No rule for the calls is given here. What follows is part of a selection rich in actives, with near analogues and random picks from the rest.

Target: Ataxin-2 (Homo sapiens) (UniProt Q99700)
Assay: qHTS for Inhibitors of ATXN expression.
Assay type: functional

Chain of Ataxin-2 (Homo sapiens) (Q99700 whole entry): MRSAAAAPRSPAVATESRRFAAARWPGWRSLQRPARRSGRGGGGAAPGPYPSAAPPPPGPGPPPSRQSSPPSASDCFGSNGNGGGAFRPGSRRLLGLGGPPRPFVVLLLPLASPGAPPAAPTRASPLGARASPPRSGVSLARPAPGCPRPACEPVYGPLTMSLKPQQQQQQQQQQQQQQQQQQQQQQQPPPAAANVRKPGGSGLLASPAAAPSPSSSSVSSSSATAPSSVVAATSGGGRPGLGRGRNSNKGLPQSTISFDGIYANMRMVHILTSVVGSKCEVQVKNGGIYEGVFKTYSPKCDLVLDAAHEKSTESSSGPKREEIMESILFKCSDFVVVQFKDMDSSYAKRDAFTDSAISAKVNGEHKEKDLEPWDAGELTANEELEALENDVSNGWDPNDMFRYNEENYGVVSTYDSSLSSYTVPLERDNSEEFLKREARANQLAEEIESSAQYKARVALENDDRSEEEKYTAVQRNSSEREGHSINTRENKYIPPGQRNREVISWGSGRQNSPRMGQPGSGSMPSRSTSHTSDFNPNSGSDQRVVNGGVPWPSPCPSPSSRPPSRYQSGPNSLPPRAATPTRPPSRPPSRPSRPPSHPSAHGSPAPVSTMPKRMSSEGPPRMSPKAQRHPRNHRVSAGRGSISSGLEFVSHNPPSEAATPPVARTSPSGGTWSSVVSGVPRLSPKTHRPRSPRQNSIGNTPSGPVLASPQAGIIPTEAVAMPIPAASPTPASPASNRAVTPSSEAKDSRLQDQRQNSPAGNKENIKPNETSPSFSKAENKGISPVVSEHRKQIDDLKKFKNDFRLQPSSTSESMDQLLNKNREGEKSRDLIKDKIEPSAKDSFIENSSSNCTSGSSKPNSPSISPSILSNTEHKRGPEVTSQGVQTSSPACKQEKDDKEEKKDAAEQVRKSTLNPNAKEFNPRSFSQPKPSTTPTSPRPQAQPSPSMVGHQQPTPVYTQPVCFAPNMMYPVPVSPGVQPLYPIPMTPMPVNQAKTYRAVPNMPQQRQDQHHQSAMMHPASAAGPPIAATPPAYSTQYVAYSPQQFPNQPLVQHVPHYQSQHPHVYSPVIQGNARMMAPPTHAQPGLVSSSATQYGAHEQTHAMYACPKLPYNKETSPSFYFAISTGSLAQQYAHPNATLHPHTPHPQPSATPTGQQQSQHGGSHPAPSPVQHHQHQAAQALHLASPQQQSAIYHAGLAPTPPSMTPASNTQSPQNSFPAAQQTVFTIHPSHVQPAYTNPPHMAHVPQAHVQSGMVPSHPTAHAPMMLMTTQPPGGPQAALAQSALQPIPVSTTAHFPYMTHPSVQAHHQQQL

Row | SMILES | Potency
1 | COc1ccc(-c2nc3ccc(C(=O)NCC(OC)OC)cc3nc2-c2ccc(OC)cc2)cc1 | inactive
2 | CCCCC[C@@H](C)N1C[C@@H](COCc2ccccc2)Oc2cc(N3CC[C@@H](O)C3)ccc2S1(=O)=O | 25.1 µM (active)
3 | CCc1nnc(NS(=O)(=O)c2ccc(NC(=O)c3cccc(Cl)c3)cc2)s1 | inactive
4 | Cc1ccc2cc(C#N)c(NCc3ccccc3)nc2c1 | inactive
5 | COc1ccc(Cl)cc1NC(=O)CCS(=O)(=O)c1cccc2nonc12 | inactive
6 | Cc1cccn2c(=O)c3cc(C#N)c(=O)n(-c4nnc(SCc5ccc(F)cc5)s4)c3nc12 | inactive
7 | COc1ccc(CCn2c(=S)[nH]c3cc(C(=O)NCc4ccco4)ccc3c2=O)cc1OC | 28.2 µM (active)
8 | O=C(CN1C(=O)NC2(CCCC2)C1=O)Oc1ccc2ccc(=O)oc2c1 | inactive
9 | COc1ccccc1[C@@H]1C(c2ccccc2)=NN(c2ccc(Br)cc2)[C@H]1C(=O)N1CCOC1=O | inactive
10 | O=c1oc(-c2ccccc2)cc(Cl)c1Cl | 29.9 µM (active)
11 | N#Cc1c(N)n(CCCN2CCOCC2)c2nc3ccccc3nc12 | inactive
12 | Cc1cc(NCCCOC(C)C)n2c(nc3ccccc32)c1C#N | inactive
13 | CC1(Cc2ccccc2OC(F)(F)F)C(=O)Nc2ccc(-c3ccsc3)cc21 (centres undefined) | 39.8 µM (active)
14 | COc1ccccc1C1C2=C(CCCC2=O)N(CC(=O)O)C2=C1C(=O)CCC2 | inactive
15 | COc1ccccc1CNC(=O)Cc1cc(O)nc(O)n1 | inactive
16 | CC1CCc2nc(/C(C#N)=C/c3cccnc3)sc2C1 (centres undefined) | inactive
17 | COCC(C)NC(=O)c1cc(-c2ccc(O)cc2)on1 (centres undefined) | inactive
18 | Cc1cccc(C2=NN(c3ccccc3)[C@@H](C(=O)N3CCOC3=O)[C@@H]2c2ccc(Cl)cc2)c1 | inactive
19 | COc1ccc(-c2cc(C(=O)OCC(=O)Nc3cc(C)on3)c3ccccc3n2)cc1OC | inactive
20 | COc1cccc(CN2C(=O)c3cccc(N)c3C2=O)c1 | inactive
21 | COCCNc1oc(/C=C/c2cccs2)nc1S(=O)(=O)c1ccccc1 | inactive
22 | CCOC(=O)c1c(C)[nH]c(C)c1C(=O)COC(=O)c1ccc(S(=O)(=O)C(F)F)cc1 | inactive
23 | O=c1oc2ccccc2cc1-c1nc2c(s1)CCCC2 | inactive
24 | CN1CCC(N(C)C(S)=NCCc2ccccc2)CC1 | inactive

Row | SMILES | Potency
25 | N#C/C(=C(/O)COC(=O)COc1ccc(Cl)cc1)c1nc2ccccc2[nH]1 | 39.8 µM (active)
26 | COc1ccc(C2CC(c3ccccc3)=NN2c2ccc(C(N)=O)cc2)cc1 (centres undefined) | inactive
27 | CCOc1cc(NC(=O)c2ccccn2)c(OCC)cc1NC(=O)c1ccc(OC)cc1 | inactive
28 | Cc1ccc2nc(N3CCN(CCO)CC3)nc(-c3ccccc3)c2c1 | inactive
29 | COc1ccccc1NC(=O)c1c(C)nn(-c2ccccc2)c1Cl | inactive
30 | CCCc1cc(=O)oc2c3c(ccc12)OCN(Cc1ccccc1OC)C3 | inactive
31 | Cc1ccc(S(=O)(=O)NC23CC4CC(CC(C4)C2)C3)cc1 | inactive
32 | CCCc1ccc(C2Sc3ccccc3NC3=C2C(=O)c2ccccc23)cc1 (centres undefined) | 31.6 µM (active)
33 | Cc1nc(NN)c2c3c(sc2n1)COC(C)(C)C3 | inactive
34 | CC(Oc1ccccc1F)c1nnc(SCC(=O)N(c2ccccc2)C2CCS(=O)(=O)C2)o1 (centres undefined) | inactive
35 | Cc1cccc(OCCn2cc(/C=N/NC(=O)c3ccncc3)c3ccccc32)c1 | inactive
36 | Cc1cccc(N=C(S)N=Nc2c(O)n(CN3CCOCC3)c3ccccc23)c1C | 6.31 µM (active)
37 | OCC1(CC2CCCCO2)CCN(Cc2ccccc2-c2ccco2)CC1 (centres undefined) | inactive
38 | O=C(CCCCCn1c(=S)[nH]c2ccc(N3CCOCC3)cc2c1=O)NCc1ccc(Cl)cc1 | inactive
39 | O=C(CCl)N(Cc1cccc([N+](=O)[O-])c1)c1cccc(Cl)c1 | 2.67 µM (active)
40 | O=S(=O)(NCC(Nc1ccc(Cl)cc1)c1ccccc1)c1ccccc1 (centres undefined) | 22.4 µM (active)
41 | CNC(=O)CSc1nc2ccccc2c(=O)n1C1CCCCC1 | inactive
42 | O=C(Cn1c2ccccc2c(=O)c2ccccc21)N/N=C/c1ccc(N2CCCC2)c([N+](=O)[O-])c1 | 39.8 µM (active)
43 | C=CCSc1nnc(C)c(/C=C/Nc2ccc(Cl)cc2)n1 | inactive
44 | c1ccc(CN2CCN(Cc3nnc(-c4ccccc4)o3)CC2)cc1 | inactive
45 | CC1=NN2C(=N)/C(=C\c3cc(C)n(-c4cccc(C)c4)c3C)C(=O)N=C2S1 | inactive
46 | CC(C)(C)c1cc(C(c2cccnc2)N2CCN(CCO)CC2)cc(C(C)(C)C)c1O (centres undefined) | 25.1 µM (active)
47 | COc1ccccc1C(=O)OCC(=O)NC(=O)NC1CCCC1 | inactive
48 | CCOC(=O)C1CCCN(C(=O)c2ccc(Cn3c(=S)[nH]c4cc(C(=O)OC)ccc4c3=O)cc2)C1 (centres undefined) | inactive

Row | SMILES | Potency
49 | O=C(NCCNc1ccc([N+](=O)[O-])cc1)c1cccc(Br)c1 | inactive
50 | O=[N+]([O-])c1ccc(S(=O)(=O)NCCc2cn3ccccc3n2)cc1 | inactive
51 | O=C(Nc1ccc(F)cc1)c1ccc2nc(O)c(O)nc2c1 | inactive
52 | CNC(=O)c1ccc(-c2sc3nc(N4CCOCC4)c4c(c3c2N)CC(C)(C)OC4)o1 | inactive
53 | O=C(c1ccccc1)C1Oc2ccccc2C2CC(c3cccs3)=NN12 (centres undefined) | inactive
54 | O=C1C=CC2(O[C@H](c3ccccc3)[C@@H](c3ccccc3)O2)[C@H](Sc2ccccc2O)C1 | 2 µM (active)
55 | COc1cccc(-c2ccc3c(N)c(C(=O)c4ccc(F)cc4)sc3n2)c1 | inactive
56 | CC(C)c1ccc(CN2CCN(C(=O)CCl)CC2)cc1 | 15.8 µM (active)
57 | CCN1CCN(CC(=O)Nc2nc3ccc(C)cc3s2)CC1 | inactive
58 | Cc1cc(C)nc(NS(=O)(=O)c2ccc(N/C=C\C(=O)c3cccs3)cc2)n1 | inactive
59 | COc1ccc2c(c1)c(=Cc1ccc(N(C)C)cc1)c1cc(-c3ccccc3)[n+](C)n12 | 17.8 µM (active)
60 | O=C(OC1C2CCC1C1CN(CCc3ccccc3)CC12)c1ccccc1 (centres undefined) | 31.6 µM (active)
61 | Cc1nc(CS(=O)(=O)c2ccccn2)sc1C(=O)NNC(=O)c1ccc(Cl)cc1 | inactive
62 | CCN(CC)c1ccc(/C=C(\C#N)C(=O)NCc2ccccc2)cc1 | inactive
63 | O=C(NCc1ccco1)c1cc(NS(=O)(=O)c2cccc([N+](=O)[O-])c2)ccc1O | inactive
64 | O=C(O)c1ccccc1N(Cc1ccccc1)C(=O)COc1ccccc1 | inactive
65 | CC(C(=O)N1CCOCCOCCOCCOCCOCC1)N1C(=O)c2ccccc2C1=O (centres undefined) | inactive
66 | O=C1OCCN1C(=O)[C@H]1[C@H](c2ccc(F)cc2)C(c2cccc(Cl)c2)=NN1c1ccc(Br)cc1 | inactive
67 | CCN(CC)c1ccc(N=Nc2nc[nH]n2)cc1 | 10 µM (active)
68 | Cc1ccc2nc3c(cc(C(=O)NCC4CCCO4)c(=N)n3C3CCCC3)c(=O)n2c1 (centres undefined) | inactive
69 | CCOc1ccc(NS(=O)(=O)c2ccc(C(=O)NCC3CCCO3)cc2)cc1 (centres undefined) | inactive
70 | C[C@H](CO)N1C[C@H](C)[C@@H](CN(C)S(=O)(=O)c2ccc(F)cc2)Oc2c(NC(=O)Nc3ccc(C(F)(F)F)cc3)cccc2C1=O | 35.5 µM (active)
71 | O=C(O)COc1ccc(/C=C/c2nc3ccc([N+](=O)[O-])cc3s2)cc1 | inactive
72 | COc1cc(/C=C2\SC(=S)N(C(C(=O)O)c3ccccc3)C2=O)ccc1O (centres undefined) | 17.8 µM (active)

Row | SMILES | Potency
73 | COc1cccc(/C=C/c2nc(C#N)c(N3CCC(C(N)=O)CC3)o2)c1 | inactive
74 | CC1(C)CC(=O)c2sc(NC(=O)CCS(=O)(=O)c3ccccc3)nc2C1 | 37.7 µM (active)
75 | Nc1ccc(/N=N\c2ccccc2)c(N)n1 | inactive
76 | Cc1cc(C)c(C(=O)CSc2nc(C)cc(C)c2C(N)=O)c(C)c1 | inactive
77 | COC(=O)[C@]12CCCCC=C1N(Cc1ccc(Cl)cc1Cl)C(=O)[C@H](CC(=O)NCc1ccc(OC)c(OC)c1)C2 | 25.1 µM (active)
78 | Cc1cc(NC(=O)/C(C#N)=C/c2ccc(-c3ccc(SC(F)F)cc3)o2)n(-c2ccccc2)n1 | inactive
79 | Cc1cccc(NC(=O)c2[nH]cnc2C(=O)NCCCCCNC(=O)OC(C)(C)C)c1 | 20 µM (active)
80 | Clc1ccc(/C=N/N2CCN(Cc3ccccc3)CC2)cc1 | inactive
81 | CCCCCn1c(CCNC(=O)c2cccc(C)c2)nc2ccccc21 | 31.6 µM (active)
82 | Cc1ccc(-c2nc3cnccn3c2Nc2c(C)cccc2C)o1 | inactive
83 | CCN(CCCNC(=O)c1cc(Nc2ccccc2OC)nc2ccccc12)c1cccc(C)c1 | inactive
84 | Cc1cc(NC(=O)CCN2CCC(C)CC2)ccc1Br | inactive
85 | COc1ccc(CCN2C(=O)CC(C(N)=O)S/C2=N\c2ccccc2)cc1 (centres undefined) | inactive
86 | COc1ccc(CC(N)c2csc(NC(=O)Nc3ccccc3C(C)(C)C)n2)cc1 (centres undefined) | 39.8 µM (active)
87 | CCOc1ccc2nc(NCCNC(=O)c3cc(OC)c(OC)c(OC)c3)c(C#N)cc2c1 | inactive
88 | CCOC(=O)c1cc2c(=Cc3ccc(N(C)C)cc3)c3ccccc3n2[n+]1C | 13.4 µM (active)
89 | Nc1cccc2nc3ccccc3cc12 | inactive
90 | COc1ccc(O)c(C(=O)c2coc(=N)c(C(=O)Nc3ccc(SC(F)F)cc3)c2)c1 | inactive
91 | COc1ccc(CC(=O)Nc2cc(C)ccn2)cc1OC | inactive
92 | O=C(CCC1CCCCC1)Nc1nncs1 | inactive
93 | COC(=O)c1cc2c(ccn2C)n1C | inactive
94 | COc1cc(/C=C2\CC/C(=C\c3cc(OC)c(O)c(OC)c3)C2=O)cc(OC)c1O | 28.2 µM (active)
